# Measurements as given in PubChem BioAssay.
# Active and inactive are the calls of the source.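 How the source made its calls, unless noted: active means inhibition at or above 50% at 10 µM; inactive means inhibition below 50%.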
# Columns and labels:
# [1] = inhibitors of TNFa-induced NFkB p65 translocation, primary screen, imaging, HUVEC, MLSMR starter and 10KST1 sets (AID 438;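 active means inhibition above 20% together with a positive visual image hit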;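 further: compound added about 3h40 before a 20 min TNFalpha stimulation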;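 on inhibition: signal is the nuclear over cytoplasmic p65 intensity ratio per well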); settings: HUVEC TNFa-induced p65 nuclear translocation; cell count: measured here: nuclei count (cytotoxicity indicator), at 2.08 µM; inhibition: at 2 µM, stronger effect = higher value, 0% TNFa-plus-vehicle, 100% no-TNFa wells
# [2] = reduction of polyQ htt aggregates in cells – imaging, exon1htt(103Q)mCFP cells, high-content imaging, primary screen (AID 483;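 active means visual image review flags a hit and inhibition of aggregation exceeds 20%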;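 further: compound exposure lasted 3 days before fixation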;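 on nuclei count: percent of the per-plate median nuclei count of sample wells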); settings: exon1htt(103Q)mCFP cell line, aggregate imaging, at 2 µM; inhibition of aggregation: stronger effect = higher value; nuclei count: measured here: cell count, toxicity
# [3] = endothelial E-selectin expression blockers – imaging, HUVEC, immunofluorescence, MLSMR starter and 10KST1 sets, primary screen (AID 487;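 active means visually confirmed hit in the image check and inhibition above 20%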;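 on inhibition: signal is fraction of cell area covered by stained E-selectin grains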;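 on nuclei count: 100% = median nuclei count of all wells on the same plate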); settings: HUVEC TNFalpha-induced E-selectin immunofluorescence imaging, at 2 µM; inhibition: stronger effect = higher value; nuclei count: measured here: cell number, toxicity
# [4] = target: Voltage-gated potassium channel subunit beta-2 (Rattus norvegicus) (UniProt P62483); test: inhibitors of rat Kvbeta2 reductase activity – biochemical, NADPH fluorescence, primary screen (AID 622;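 active means fluorescence slope higher than the sample average by over 3 SD, cut at about -0.22 in these data, passing the limit was not always enough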;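 further: slope of raw intensity against log time taken from 70 to 1610 s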); settings: recombinant KvBeta, 4-cyanobenzaldehyde reduction, at 10 µM, stronger effect = higher value
# Sequence of Voltage-gated potassium channel subunit beta-2 (Rattus norvegicus) (P62483 whole entry, looked up): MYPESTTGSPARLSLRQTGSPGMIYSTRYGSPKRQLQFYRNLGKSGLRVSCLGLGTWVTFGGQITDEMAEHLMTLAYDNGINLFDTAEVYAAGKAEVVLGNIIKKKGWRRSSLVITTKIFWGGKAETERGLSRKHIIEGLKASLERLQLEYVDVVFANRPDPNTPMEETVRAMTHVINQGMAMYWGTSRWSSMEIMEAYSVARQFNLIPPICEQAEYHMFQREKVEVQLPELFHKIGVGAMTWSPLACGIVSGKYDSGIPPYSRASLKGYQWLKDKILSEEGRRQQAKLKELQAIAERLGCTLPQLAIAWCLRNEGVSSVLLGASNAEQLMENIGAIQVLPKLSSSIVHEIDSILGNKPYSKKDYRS
# [5] = target: Voltage-gated potassium channel subunit beta-2 (Rattus norvegicus) (UniProt P62483); test: enhancers of rat Kvbeta2 NADPH turnover – biochemical, NADPH fluorescence, primary screen (AID 623;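 active means NADPH fluorescence slope more negative than the mean of all samples by about 3 SD, 99.7% confidence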;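 further: fluorescence intensity change per second fitted from 20 to 320 s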); settings: Recombinant KvBeta, NADPH fluorescence decrease slope, 10 min; at 10 µM; stronger effect = lower value
# [6] = target: Alpha-2C adrenergic receptor (Homo sapiens) (UniProt P18825); test: compounds altering alpha2C-coupled GIRK flux – cell-based, HEK293 alpha2C/GIRK1/2, thallium flux, primary screen (AID 624;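 active means fluorescence slope after compound addition differing from the mean of all screened samples at 99.7% confidence, in either direction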;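 further: slope of fluorescence ratio to pre-addition baseline per second over 15 to 24 s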); settings: thallium flux BTC fluorescence, at 10 µM, actives lie on both sides
# Sequence of Alpha-2C adrenergic receptor (Homo sapiens) (P18825 whole entry, looked up): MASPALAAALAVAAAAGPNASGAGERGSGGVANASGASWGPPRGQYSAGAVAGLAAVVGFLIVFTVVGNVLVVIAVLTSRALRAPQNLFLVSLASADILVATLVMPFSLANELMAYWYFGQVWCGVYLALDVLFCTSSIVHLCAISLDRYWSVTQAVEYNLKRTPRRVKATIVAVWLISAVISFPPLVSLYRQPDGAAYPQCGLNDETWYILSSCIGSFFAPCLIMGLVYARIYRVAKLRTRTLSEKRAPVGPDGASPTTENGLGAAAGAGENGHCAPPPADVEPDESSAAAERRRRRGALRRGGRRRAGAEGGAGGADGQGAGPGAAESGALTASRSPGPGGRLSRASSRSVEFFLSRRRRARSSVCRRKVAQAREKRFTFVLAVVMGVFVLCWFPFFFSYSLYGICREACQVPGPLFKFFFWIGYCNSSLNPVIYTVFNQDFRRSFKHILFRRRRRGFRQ
# [7] = blockers of RIG-like receptor reporter activation – cell-based, Sendai virus stimulus, luciferase, 10K MLSCN set, TLR/RLR signaling modifier project, primary screen (AID 602276); settings: HEK293 RL24 IRF3 luciferase reporter, at 10 µM, stronger effect = higher value;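 further: firefly luciferase from ISG56 promoter only with Renilla not read in this screen; 0% = Sendai virus plus DMSO and 100% = medium plus DMSO without virus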
# [8] = TLR3 IRF3 reporter activation blockers – cell-based, poly I:C stimulus, luciferase, 10K MLSCN set, primary screen (AID 602277;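 active means inhibition of the reporter signal at or above 50%; inactive means inhibition below 50%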); settings: HEK293-TLR3 RL24 IRF3 luciferase reporter, at 10 µM, stronger effect = higher value
Compound,cell count [1],inhibition [1],inhibition of aggregation [2],nuclei count [2],inhibition [3],nuclei count [3],fluorescence slope [4],NADPH fluorescence slope [5],slope [6],inhibition [7],inhibition [8]
CCC1CCCCN1CCNS(=O)(=O)c1ccc2c(c1)oc(=O)n2C (stereo not drawn),809,1.8% (inactive),19.9% (inactive),97.2%,-92.7% (inactive),116%,-0.581 (inactive),-4.9e-05 (inactive),0.00605 (inactive),14.3% (inactive),39.8% (inactive)
CCN(CC)c1ccc(NC(=O)c2nc3nc(C)cc(C(F)F)n3n2)cc1,650,-1.9% (inactive),14.6% (inactive),98.5%,-10.1% (inactive),114%,-0.535 (inactive),-3.4e-05 (inactive),0.00747 (inactive),21.5% (inactive),-6.45% (inactive)
C=CCn1c(SCC(=O)c2ccc(OC)cc2)nnc1C(C)NC(=O)c1cccs1 (stereo not drawn),661,-0.6% (inactive),1.5% (inactive),127%,-44.6% (inactive),132%,-0.349 (inactive),-4e-06 (inactive),0.00302 (inactive),10.6% (inactive),12.5% (inactive)
CCOc1ccc2c(c1)c1nnc(SCC(=O)N3CCC(C)CC3)nc1n2C,432,-0.2% (inactive),0.1% (inactive),99.9%,-30.2% (inactive),114%,-0.326 (inactive),-5.2e-05 (inactive),0.00371 (inactive),-10.6% (inactive),-29.5% (inactive)
CCCOc1ccc(N2C(=O)CC(SCCN)C2=O)cc1 (stereo not drawn),428,-8.7% (inactive),-9.8% (inactive),116%,-48.7% (inactive),116%,-0.4 (inactive),-1.8e-05 (inactive),0.00441 (inactive),-37.6% (inactive),-77.1% (inactive)
Cc1cc(C)n2nc(SCc3cc(=O)n4ccccc4n3)nc2n1,536,-16.3% (inactive),13% (inactive),66.3%,-75.8% (inactive),112%,-0.29 (inactive),-4.7e-06 (inactive),0.00424 (inactive),5.17% (inactive),14.4% (inactive)
CCOC(=O)CSc1nnc(Cn2nnc(-c3ccccc3)n2)n1CC,415,-0.8% (inactive),5.4% (inactive),109%,-34.4% (inactive),164%,-0.402 (inactive),2.4e-05 (inactive),0.006 (inactive),15.9% (inactive),21.4% (inactive)
COc1cc2c(cc1OC)CN(CC(=O)Nc1cccc(C)c1)CC2,384,3.5% (inactive),-6.2% (inactive),98.6%,-74.2% (inactive),102%,-0.495 (inactive),-1.8e-05 (inactive),0.00456 (inactive),7.7% (inactive),9.94% (inactive)
COc1ccc(-c2nc3cc(NC(=O)Cc4ccc(OC)c(OC)c4)ccc3o2)cc1,581,-25.3% (inactive),-10.5% (inactive),88.5%,-13.5% (inactive),114%,-0.468 (inactive),-4.6e-05 (inactive),0.00505 (inactive),-9.84% (inactive),-114% (inactive)
CCOC(=O)c1ccc(NC(=O)CCc2nc(-c3cccc(C)c3)no2)cc1,387,12.6% (inactive),-10.1% (inactive),102%,-1% (inactive),100%,-0.565 (inactive),-6.8e-05 (inactive),0.00651 (inactive),-14.6% (inactive),-24% (inactive)
O=C(CCc1nc2ccccc2[nH]1)Nc1ccc2c(c1)OCO2,310,-9.6% (inactive),23.8% (inactive),111%,-68.2% (inactive),111%,-0.347 (inactive),1.4e-05 (inactive),0.00426 (inactive),-10.7% (inactive),-26.2% (inactive)
O=C(CSc1nccn1Cc1ccccc1)Nc1nccs1,388,-0.7% (inactive),10.4% (inactive),83.7%,-16.7% (inactive),118%,-0.512 (inactive),-2.7e-05 (inactive),0.00698 (inactive),-30.1% (inactive),-82.1% (inactive)
Cn1c(-c2ccccc2)cc(=O)c2ccccc21,419,-3.8% (inactive),2.5% (inactive),92.7%,-39.8% (inactive),118%,-0.457 (inactive),3.9e-05 (inactive),0.00556 (inactive),9.11% (inactive),16.3% (inactive)
